Where “and” joins values, the source holds several entries; their conditions need not be identical. Equal values may be shown once. The panel holds about 83,000 compounds, 20% with a hit somewhere; the sample as a whole holds those more often.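 Plates (96-well) were seeded with cells, treated with compound at one concentration, and incubated for 48 hours before percent growth was determined.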 Calls of active or inactive are those of the source. Rule for the calls: active = growth percent below 10; inactive = the rest.
Legend:
Assay in all cases: NCI-60 one-dose screen, 48 h (100 = growth as untreated, 0 = no growth, -100 = all killed)
Settings in all cases: 10 µM unless noted
[1] = tested on: SR leukemia
[2] = tested on: RPMI-8226 leukemia
[3] = tested on: OVCAR-8 ovarian
[4] = tested on: OVCAR-5 ovarian
[5] = tested on: OVCAR-4 ovarian
[6] = tested on: SK-OV-3 ovarian
[7] = tested on: IGROV1 ovarian
[8] = tested on: OVCAR-3 ovarian
[9] = tested on: HS 578T breast
[10] = tested on: NCI/ADR-RES ovarian

Measured: growth

CC(C)=NOC(C)C(=O)O (stereo not given)
inactive: [1] 92% | [2] 111% | [3] 90.2% | [4] 101% | [5] 108% | [6] 115% | [7] 135% | [8] 114% | [9] 108% | [10] 99.6%

Nc1ccc2ccc(NS(=O)(=O)N3CCCCC3)cc2c1
inactive: [2] 46% | [3] 34.2% | [4] 56.1% | [5] 39.2% | [6] 31.8% | [7] 76.3% | [9] 20.9%
active: [1] 6.48% | [8] -9.56% | [10] -24.8%

Cc1nc2c(=O)[nH]c(=S)[nH]c2[nH]c1=O
inactive: [1] 112% | [2] 104% and 105% | [3] 103% | [4] 109% and 102% | [5] 113% | [6] 112% and 107% | [7] 107% and 113% | [8] 118% and 111% | [9] 102% | [10] 106% and 103%

CCOC(=O)c1csc(N)n1
inactive: [1] 102% | [2] 83.7% and 97.4% | [3] 97.4% | [4] 106% and 104% | [5] 104% and 94.9% | [6] 101% and 98% | [7] 56.3% and 109% | [8] 108% and 107% | [9] 95.1% and 101% | [10] 111% and 104%

CCc1ccc(OC(=O)CCl)cc1
inactive: [1] 101% | [2] 111% | [3] 101% | [4] 107% | [5] 95.6% | [6] 112% | [7] 108% | [8] 104% | [9] 110% | [10] 103%

Nc1c(Cl)cc2c(c1Br)C(=O)c1ccccc1C2=O
inactive: [1] 78.4% | [2] 98.3% | [3] 89.3% | [4] 98.5% | [5] 106% | [6] 84% | [7] 71.6% | [8] 117% | [9] 98% | [10] 92.4%

CC(=O)Oc1cc(C(C)C)c(OCCN(C)C)cc1C
inactive: [1] 107% | [2] 123% and 105% | [4] 92.7% | [5] 111% and 114% | [6] 115% and 101% | [7] 110% and 112% | [8] 125% and 119% | [9] 99.2% and 97.7% | [10] 99.5% and 111%
-70.9% (active) and 99% (inactive): [3]

O=C1C2=C(Nc3cc(Cl)ccc3N2)OC1c1c[nH]c2ccc(COc3ccccc3)cc12 (stereo not given)
inactive: [1] 85.4% | [2] 59.3% | [3] 46.9% | [4] 88.2% | [5] 31.8% | [6] 26.7% | [7] 65.3% | [8] 55.1% | [9] 29.6% | [10] 51.4%

CC(C)(C)OC(=O)NCCc1ccc(N)cc1
inactive: [1] 99.5% | [2] 91.4% | [3] 104% | [4] 111% | [5] 98.8% | [6] 101% | [7] 104% | [8] 106% | [9] 96% | [10] 99.2%

O=S(=O)(O)c1ccc2cc(O)ccc2c1
inactive: [1] 101% | [2] 106% | [3] 102% | [4] 107% | [5] 112% | [6] 104% | [7] 109% | [8] 112% | [9] 104% | [10] 105%

COc1ccc2nccc(Cl)c2c1
inactive: [1] 101% | [2] 110% | [3] 108% | [4] 102% | [5] 118% | [6] 111% | [7] 105% | [8] 102% | [9] 103% | [10] 104%

CCOC(=O)NC(N)=O
inactive: [1] 90.3% and 108% | [2] 101% and 99.4% | [3] 102% and 97% | [4] 101% | [5] 116% and 106% | [6] 104% and 114% | [7] 98% and 110% | [8] 113% and 125% | [9] 102% and 107% | [10] 105% and 107%

— PubChem BioAssay (NCI)
